Screens deposited in PubChem BioAssay by Emory University Molecular Libraries Screening Center.
Shown is part of a subset that was picked to be rich in hits.
14-3-3 PPI – modulators of 14-3-3 gamma protein binding, primary screen, biochemical, fluorescence polarization | 14-3-3 protein gamma (Homo sapiens), P61981 | FP, 14-3-3gamma / TMR-pS259-Raf peptide binding | inhibition, % at 40 µM | 160,000 tested, 0.19% active; in the data active means inhibition above about 30%;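 further: 0% = protein plus tracer without compound and 100% = blank with tracer alone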
Target sequence (P61981 whole entry, looked up): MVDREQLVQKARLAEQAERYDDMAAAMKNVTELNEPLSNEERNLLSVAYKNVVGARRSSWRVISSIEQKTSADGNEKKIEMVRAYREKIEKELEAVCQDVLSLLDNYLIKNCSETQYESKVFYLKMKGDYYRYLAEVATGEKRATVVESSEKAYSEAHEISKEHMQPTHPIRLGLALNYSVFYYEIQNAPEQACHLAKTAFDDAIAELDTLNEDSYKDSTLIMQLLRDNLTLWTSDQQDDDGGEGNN
Numbers without * were called inactive; ! = not active in a repeat.

SMILES	14-3-3 PPI
CCS(=O)(=O)N1N=C(c2ccc(NS(C)(=O)=O)cc2)CC1c1ccc(C)cc1 (stereo unspecified)	-212
COC(=O)C1=C(C(=O)OC)C(c2cccc([N+](=O)[O-])c2)c2sc(=O)[nH]c2S1 (stereo unspecified)	34*
C=CCOc1cccc(C2Nc3ccccc3-c3nnc(SCC=C)nc3O2)c1 (stereo unspecified)	140*
COc1ccc(OC(=O)c2ccc3snnc3c2)cc1	-2
Cc1ccc(CNC(=O)CCNC(=O)c2ccc(Br)o2)cc1	-4
CCn1c(CSc2nccn2C)nc2cc(C(=O)O)ccc21	57*
CC(=O)OCC(=O)C1(OC(C)=O)CCC2C3CCC4=CC(=O)CCC4(C)C3CCC21C (stereo unspecified)	-10
Cc1ccc(S(=O)(=O)Nc2cc(C(=O)NCc3cccnc3)ccc2N2CCCCC2)cc1	37*
O=C(Nc1ncc(Cc2cccc([N+](=O)[O-])c2)s1)c1sc2ccccc2c1Cl	-2
CC(=O)OCCNc1cc(N2CCN(C)CC2)c2noc3c2c1C(=O)c1ccccc1-3	-70
O=C1c2cccc3cccc(c23)C(=O)N1c1ccccc1	4
N#Cc1c(N=Cc2cc([N+](=O)[O-])ccc2Cl)sc2c1CCCC2	1
CC1(C)C=C(C=Cc2ccccc2Cl)NC(=S)N1	-2
COc1cc(OC)cc(-c2nnc(SCC(=O)N3CCCCC3C)o2)c1 (stereo unspecified)	2
CC(=O)Nc1cc(C(=O)NCc2ccc(C)cc2)ccc1Sc1ccc(Cl)cc1	-16
Cc1ccc(NC(=O)c2sc3ncn(CC(=O)N4CCCCC4)c(=O)c3c2C)cc1F	1
Cc1ccc(-n2nc3cc(C)c(NC(=O)c4ccc([N+](=O)[O-])c(C)c4)cc3n2)cc1	4
CCOC(=O)c1c(N=Cc2cc(Br)c(O)c([N+](=O)[O-])c2)sc2c1CCCC2	-10
COc1ccc(N=Cc2cc(Br)ccc2O)c(OC)c1	-50
COC(=O)C1=CN(C2CC2)C=C(C(=O)OC)C1c1ccc(F)cc1	1
CCOc1cc(C2C3=C(CCCC3=O)N(CC)C3=C2C(=O)CCC3)cc(Br)c1O	41*
CC(C)COc1ccc(C(=O)Nc2ccc3oc(-c4cccc(Cl)c4)nc3c2)cc1	-80
O=C1c2cccc3c(Cl)ccc(c23)C(=O)N1c1ccccc1	-4
CCOc1ccc2[nH]c(=O)c(CN(CC3COCCO3)C(=O)C3CC3)cc2c1 (stereo unspecified)	39*
O=C1Nc2cc(C(=O)N3CCN(Cc4ccc5c(c4)OCO5)CC3)ccc2NC1CSCc1ccccc1F (stereo unspecified)	-66
SMILES	14-3-3 PPI
COc1ccc(N=c2scc(-c3ccc(I)cc3)n2CCO)cc1	-2
Cc1ccc2c(c1)NC(=O)C(C)O2 (stereo unspecified)	-7
COc1ccc(-c2ccc3c(N)c(C(=O)Nc4ccc5c(c4)OCCO5)sc3n2)cc1	-3
N#Cc1c(SCC(=O)Nc2ccc(Cl)cc2)nc2c(c1-c1ccco1)CCCC2	-27
CN(C(=O)c1ccc(=O)[nH]c1)C1(C(=O)NC2CCCC2)CCCCC1	-8
CC(=O)N1c2ccc(S(=O)(=O)CCC(=O)NCc3ccccc3)cc2CC1C (stereo unspecified)	20
C=CCOC(=O)C1=C(C)N=C2SC(CC)C(=O)N2C1c1ccc(OC)c(OC)c1 (stereo unspecified)	-8
CCC(=O)OCCNc1ccc2noc3c2c1C(=O)c1ccccc1-3	141*
O=C1C(Cl)=C(NC2CCCCC2)C(=O)N1c1cccc(C(F)(F)F)c1	-3
Cn1c(=O)cc2c3c(c(N4CCOCC4)ccc31)C(=O)c1ccccc1-2	33*
CCC(C)OC(=O)C1=C(C)NC2=C(C(=O)CC(c3ccccc3)C2)C1c1cc(OC)c(OC)cc1Br (stereo unspecified)	39*
COc1cc(C=C2N=C(SC)SC2=O)cc(OC)c1OC	-227
O=C(O)c1cc(-c2ccc(F)cc2)nc2ccccc12	2
COc1cc(Br)cc(CNc2ccc3oc(Cc4ccc(Cl)cc4)nc3c2)c1O	-95
CC(=O)N1c2ccc(S(=O)(=O)CCC(=O)NCc3ccc(C)cc3)cc2CC1C (stereo unspecified)	33*
CC1=C(C(=O)OCc2ccccc2)C(c2ccccc2I)C2=C(CC(C)(C)CC2=O)N1 (stereo unspecified)	-2
COc1ccc(N2C(=O)CCC(C(=O)NCCCN3CCCCCC3)C2c2ccc(F)cc2)cc1 (stereo unspecified)	-10
CC1CC(C)CN(S(=O)(=O)N2CCCC(C(=O)NCc3ccccn3)C2)C1 (stereo unspecified)	-5
Cc1ccc([N+](=O)[O-])cc1NC(=O)c1cccc(C(=O)OC(C)C)n1	6
COc1ccc(S(=O)(=O)NCCC(=O)NCc2cccs2)cc1	-5
Cc1nc2nc(Cc3ccccc3)[nH]n2c(=O)c1Cl	5
Cc1nc2c(ccc3nc(NC(=O)c4ccc(S(=O)(=O)N5CCC(C)CC5)cc4)sc32)s1	-6
CCC(=O)Oc1c(-c2ccccc2)c2nc3ccccc3nc2c2ccccc12	27
CCCSc1nnc2c(n1)OC(c1ccsc1)Nc1ccc(Br)cc1-2 (stereo unspecified)	-65
O=C(Nc1ccc(I)cc1)c1ccncc1	4
SMILES	14-3-3 PPI
O=C(Nc1cccc(N=Cc2c(O)ccc3cc([N+](=O)[O-])ccc23)c1)c1ccccc1	32*
Cc1ccc(CS(=O)(=O)CCC(=O)NCCN2CCCCCC2)cc1	-11
COc1ccccc1-n1cnc2cc(C(=O)NCc3ccc(F)cc3)ccc21	-74
CC(Cc1ccc(O)c(O)c1)C(C)Cc1ccc(O)c(O)c1 (stereo unspecified)	60*
COC(=O)C1=C(C(=O)OC)C(c2cc([N+](=O)[O-])ccc2OCc2ccccc2Cl)c2sc(=O)[nH]c2S1 (stereo unspecified)	-9
O=C(C1CCN(S(=O)(=O)c2cccnc2)CC1)N1CCN(c2cccc(C(F)(F)F)c2)CC1	-11
CCOC(=O)Cc1c(C)nc2c(C#N)cnn2c1C	-4
CCCCNC(=O)CCn1c(=S)[nH]c2ccsc2c1=O	-1
CCOc1ccc(NC(=O)CSc2cn(Cc3ccc(Cl)cc3)c3ccccc23)cc1	-3
CCN(CC)c1ncnc2sc(C(=O)Nc3ccccc3F)c(C)c12	-2
NC1=CC(=O)c2cccc3cccc1c23	80*!
O=C(CN1CCN(Cc2ccccc2Cl)C1=O)NCc1ccccn1	71*
NC(=O)c1c(NC(=O)c2ccc(F)cc2)sc2c1CCCC2	-12
COc1ccc2[nH]c3nc4cc(C)c(C)cc4nc3c2c1	-5
CCCCSc1nnc2c(n1)OC(c1ccccc1)Nc1ccccc1-2 (stereo unspecified)	-3
O=C(Nc1cccc(N=Cc2c(O)ccc3cc([N+](=O)[O-])ccc23)c1)c1ccc(F)cc1	-1
O=C(CCCn1c(=O)[nH]c2ccc(Br)cc2c1=O)NCCc1ccccc1	6
CC(=O)N(C)c1ccc(N2CCOCC2)c2c1C(=O)c1ccccc1C2=O	-15
CCCC(=O)NC(Nc1ccc(S(=O)(=O)Nc2onc(C)c2C)cc1)(C(F)(F)F)C(F)(F)F	6
O=C1CN(CCc2ccccc2)CC(=O)N1CCc1ccccc1	166*
CCc1ccc(O)c(N=Cc2cc(C)c(C)c(Br)c2O)c1	15
